Screens: PubChem, National Center for Advancing Translational Sciences (NCATS)
PLK1 PBD inh = qHTS for Inhibitors of PLK1-PDB (polo-like kinase 1 - polo-box domain): Primary Screen. Serine/threonine-protein kinase PLK1 (Homo sapiens), P53350. 360,000 compounds, 2.8% hits. Plk1 PBD binding of FITC phosphopeptide, fluorescence polarization. Potency, µM, without a hit: max response, negative = inhibition, actives largely listed as inhibitors. AID 720504, 2013; note: series mostly up to about 57 µM; nearly all actives have a fitted effect of over 65% in size
Sfp inh = qHTS Assay for Inhibitors of Bacillus subtilis Sfp phosphopantetheinyl transferase (PPTase). 4'-phosphopantetheinyl transferase ffp (Bacillus subtilis), Q9F4F7. Biochemical Sfp PPTase activity, qHTS. Potency, µM, inactives show largest response in the series, negative = inhibition, actives largely listed as inhibitors. 310,000 compounds, 3.5% hits. AID 1490, 2009;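 note: the enzyme is Sfp with the accession as filed and its product quenches rhodamine fluorescence; 0% = enzyme reaction without inhibitor and -100% = no enzyme wells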
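After 15 min at room temperature with compound, 15 nM Sfp received 5 uM rhodamine-CoA plus 12.5 uM BHQ-2-ybbR (50 mM Hepes pH 7.6, 10 mM MgCl2). Rate came from the fluorescence difference over 30 min, ex 525/em 598 nm.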
VDR inh = Inhibitors of the vitamin D receptor (VDR): qHTS; VDR-SRC2-3 peptide fluorescence polarization, 2 h; Potency, µM, inactives show max response, negative = inhibition, hits mostly inhibitors; 400,000 compounds, 0.93% hits; AID 504847, 2011
Target sequence (P11473 whole entry, looked up): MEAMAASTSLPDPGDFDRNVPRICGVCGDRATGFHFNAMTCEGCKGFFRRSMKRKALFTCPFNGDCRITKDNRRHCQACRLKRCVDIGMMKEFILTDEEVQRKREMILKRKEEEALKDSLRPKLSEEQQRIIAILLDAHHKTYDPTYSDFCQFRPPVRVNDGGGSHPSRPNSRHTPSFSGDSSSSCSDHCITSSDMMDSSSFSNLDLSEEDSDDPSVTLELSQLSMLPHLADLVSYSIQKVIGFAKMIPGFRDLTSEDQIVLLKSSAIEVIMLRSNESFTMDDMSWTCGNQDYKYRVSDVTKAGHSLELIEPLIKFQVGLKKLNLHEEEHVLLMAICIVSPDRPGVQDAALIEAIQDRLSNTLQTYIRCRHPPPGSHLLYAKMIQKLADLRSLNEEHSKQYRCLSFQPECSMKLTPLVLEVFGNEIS
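After 23 nl compound addition and a short centrifugation, plates sat for 2 hours at ambient temperature; polarization of fluorescence then indicated loss of VDR binding to peptide SRC2-3.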
ALOX12 inh = Primary qHTS assay for inhibitors of human arachidonate 12S-lipoxygenase (ALOX12): Round 2; Polyunsaturated fatty acid lipoxygenase ALOX12 (Homo sapiens), P18054; purified 12hLO, xylenol orange hydroperoxide absorbance; Potency, µM (series often up to 108 µM), inactives show at the top dose activity change, negative = inhibition, most hits filed as inhibitors; 580,000 compounds, 1.1% hits; AID 1671190, 2021
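Hydroperoxide product was detected by ferrous iron/xylenol orange as the 573 to 405 nm absorbance ratio. Arachidonic acid at 40 uM (final) was turned over for 30 min at room temperature by 150 nM human 12hLO, pH 7.0 Hepes buffer, after 15 min compound preincubation.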
Active calls of the source: *; ! = not active in a repeat; [ ] = remark or other dose. In the library only some 4.2% were active in any assay of this set; here they are far more common. Calls come from the whole dose curve; as a rule, active = well fitted curve in the direction sought with a large enough effect; inconclusive = small, poorly fitted or top-dose-only effect, or another doubt; inactive = no such curve, though single readings can be large; an effect the other way counts as inactive or inconclusive. Unless noted, % is set by controls: 0 for no effect and ±100 for the full control effect; potency is the fitted concentration of half-maximal effect.

`CN1CC(=O)N(C2CCCC2)Cc2c(NCc3ccc(F)cc3)ncnc21` gave ALOX12 inh 15.3%.
For Cc1[nH]c(C)c(C(=O)/C=C/c2ccc([N+](=O)[O-])cc2)c1C the results were PLK1 PBD inh -4.4%, Sfp inh 1.4%, VDR inh inconclusive and ALOX12 inh 31.6µM*.
CCOC(=O)C1C(C(=O)Nc2cccc(C(F)(F)F)c2)C1C(=O)NC(C)C (stereo not given) was read as PLK1 PBD inh 5.6%, Sfp inh 10.1%, VDR inh 5.3% and ALOX12 inh 3.5%.
Screening O=C1C=CC(=Nc2ccc3c(c2)C(=O)c2ccccc2-3)O1 returned PLK1 PBD inh -8.0%, VDR inh 8.2% and ALOX12 inh inconclusive.
Screening Cc1nn2c(N)c(C#N)cnc2c1-c1ccccc1 returned PLK1 PBD inh -12.4%, Sfp inh 15.7%, VDR inh -5.9% and ALOX12 inh -6.4%.
For CCS(=O)(=O)N1CCN(Cc2ccc([N+](=O)[O-])cc2)CC1 the results were PLK1 PBD inh 2.2%, Sfp inh 79.4µM*, VDR inh 8.1% and ALOX12 inh -21.6%.
For O=C1C=CC(=O)N1 the results were PLK1 PBD inh 29.9µM*, VDR inh 39.8µM* and ALOX12 inh 3.6%.
Screening Cn1c(=O)c(=O)n(C)c2cc(S(=O)(=O)Nc3ccc(Cl)c(C(F)(F)F)c3)ccc21 returned VDR inh -7.2% and ALOX12 inh -15.3%.
For CC(=O)c1c(C)oc2ccc(N(C(=O)c3ccncc3)S(=O)(=O)c3ccc(C)cc3C)cc12 the results were VDR inh -7.9% and ALOX12 inh -25.9%.
O=C(CCN1CCCCC1)Nc1c(-c2ccccc2)c2cc(Br)ccc2[nH]c1=O was read as ALOX12 inh -25.0%.
For NC(=O)c1cc[n+](CC2=C(C(=O)[O-])N3C(=O)[C@@H](NC(=O)Cc4cccs4)[C@@H]3SC2)cc1 the results were Sfp inh -10.8% and VDR inh 15.8µM*.
COc1cccc(CNc2nc3nc(C)c(Cl)c(=O)n3[nH]2)c1 was read as PLK1 PBD inh 1.0%, Sfp inh -15.5%, VDR inh 6.7% and ALOX12 inh 0.0%.
Screening Cc1cccc(N2CCN(C(=O)c3ccc(NC4=NC5CS(=O)(=O)CC5S4)cc3)CC2C)c1 (stereo not given) returned PLK1 PBD inh 23.8µM*, Sfp inh 7.1%, VDR inh -28.9% and ALOX12 inh -25.3%.
C#Cc1ccc([C@H]2C=C(C(=O)O)O[C@@H](OCc3ccc(CO)cc3)C2)cc1 was read as PLK1 PBD inh -14.9%, Sfp inh 6.9%, VDR inh -12.0% and ALOX12 inh 44.7µM*.
CC1CCCC(NS(=O)(=O)c2cc3c(cc2Cl)NC(=O)CO3)C1C (stereo not given) was read as PLK1 PBD inh -0.8%, Sfp inh 3.2%, VDR inh 25.9% and ALOX12 inh 6.6%[57.4 µM].
`CCn1c(=O)c(-[n+]2ccccc2)c(O)c2ccccc21` gave PLK1 PBD inh -5.0%, Sfp inh 12.6µM*, VDR inh 4.9% and ALOX12 inh -32.2%.
CCc1cc(=O)n2c([nH]c3ccccc32)c1C#N was read as PLK1 PBD inh -0.9%, Sfp inh 6.5%, VDR inh 3.9% and ALOX12 inh 0.0%.
For CC(CO)(CO)NC(=O)c1ccc(C#Cc2cccc(F)c2)cn1 the results were ALOX12 inh -4.3%.
`COc1cccc(OC)c1C(=O)Nc1ccc(-c2nc3ccccc3o2)cc1` gave ALOX12 inh 39.8µM*.
`COC1[C@@H](OC)C[C@H](C)[C@@H](OC)C2=CC(=O)C=C(NC(=O)/C(C)=C/C=C\[C@H](OC)[C@@H](OC(N)=O)/C(C)=C/[C@@H]1C)C2=O` (stereo not given in full) gave Sfp inh -26.8%, VDR inh 79.4µM* and ALOX12 inh 9.5%[12.5 µM].
Screening O=C(O)c1cc(O)c2c(c1)[C@H]([C@H]1c3cc(C(=O)O)cc(O)c3C(=O)c3c(O[C@@H]4OC(CO)C(O)C(O)C4O)cccc31)c1cccc(O[C@@H]3OC(CO)C(O)C(O)C3O)c1C2=O (stereo not given in full) returned Sfp inh 56.2µM* and VDR inh 39.8µM*.
CN(C)C1CCN(C(=O)C2(N(C)CCc3ccccc3)Cc3ccccc3C2)C1 (stereo not given) was read as ALOX12 inh 17.6%.
CCOC(=O)CSc1nnc(-c2ccccc2)c(-c2ccccc2)n1 was read as PLK1 PBD inh -24.6%, Sfp inh -2.2%, VDR inh 5.6% and ALOX12 inh 361.3%.
Screening CCOc1ccc(NC2=NCC(=O)N2Cc2cccs2)cc1 returned PLK1 PBD inh 1.0%, Sfp inh -20.6%, VDR inh 15.5% and ALOX12 inh 35.5µM*.
Screening CC1CCN(S(=O)(=O)c2ccc3c(c2)CCN3C(=O)C2CCC2)CC1 returned PLK1 PBD inh 23.8µM*, Sfp inh 9.7%, VDR inh -15.6% and ALOX12 inh -2.5%.
Cc1cnc(SCc2ccccn2)nc1C1CCCN(C(=O)c2ccc3[nH]c(C)c(C)c3c2)C1 (stereo not given) was read as ALOX12 inh 7.6%.
`c1cnc(N2CCN(Cc3ccc4c(c3)OCO4)CC2)nc1` gave PLK1 PBD inh -0.1%, Sfp inh 4.0%, VDR inh 0.1% and ALOX12 inh 22.4µM*!.
For CC(C)CN(C(=O)COC(=O)Cc1c[nH]c2ccccc12)C1CCS(=O)(=O)C1 (stereo not given) the results were PLK1 PBD inh 26.7µM*, Sfp inh 9.4%, VDR inh 7.1% and ALOX12 inh 9.7%.
Screening Cc1occc1C(=O)Nc1ccc([N+](=O)[O-])cc1Br returned PLK1 PBD inh -9.3%, Sfp inh -0.6%, VDR inh -91.4% and ALOX12 inh 486.3%.
`O=C(CNCCC1=CCCCC1)Nc1ccc(N2CCCCCC2)cc1` gave PLK1 PBD inh -5.1%, Sfp inh 15.8µM*, VDR inh -3.2% and ALOX12 inh -56.2%.
CSc1nc2ncc3c(n2n1)CC(C)(C)CC3=O was read as PLK1 PBD inh 4.5%, Sfp inh 12.2%, VDR inh 0.0% and ALOX12 inh -10.5%.
